Source: PubChem BioAssay AID1117319 (Southern Research Institute, 2015)
About 1,500 (0.58%) of roughly 260,000 compounds were called active. Not shown: some 5% with an inconclusive outcome.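 How the source made its calls: active means inhibition above a set limit at one or more doses, reproduced on every date tested; inconclusive means results disagree between test dates, or hit never tested in dose response; inactive means the rest.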 Not all results are given here. Results with a measured potency or affinity are listed apart.

target: Virion infectivity factor (Human immunodeficiency virus type 1 group M subtype B (isolate BH10)) + Virion infectivity factor (Human immunodeficiency virus type 1 group M subtype B (isolate BRU/LAI)) + Virion infectivity factor (Human immunodeficiency virus type 1 group M subtype B (isolate PCV12)) + Virion infectivity factor (Human immunodeficiency virus type 1 group M subtype B (isolate HXB2)) + DNA dC->dU-editing enzyme APOBEC-3G (Homo sapiens) (UniProt P69720+P69721+P69722+P69723+Q9HC16); assay: HIV-1 Vif–A3G interaction blockers – biochemical, TR-FRET, GST-Vif 1-94, biotin-A3G peptide, dose response retest, primary screen (AID 1117319); settings: TR-FRET GST-Vif / biotin-A3G peptide binding; active compounds read high;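 further: Vif residues 1-94 fused to GST binding biotinylated APOBEC3G peptide 110-148; 0% = full assay without inhibitor and 100% = GST in place of GST-Vif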

| Structure (SMILES) | inhibition |
| --- | --- |
| COc1ccccc1CNC(=O)c1ccc(OC(C)C)cc1 | -1.85% (inactive) |
| O=C(NCc1cccnc1)c1nn2cccnc2c1Cl | 14.7% (inactive) |
| O=C(CSc1nnc2ccccn12)NNC(=O)c1cccc([N+](=O)[O-])c1 | -9.15% (inactive) |
| COc1cc2nc(CCc3ccccc3)oc(=O)c2cc1OC | 19.2% (inactive) |
| Clc1cc2nc3ccccn3c2cc1Cl | -1.52% (inactive) |
| N#Cc1ccc2c(c1)nc1ccccn12 | 16.5% (inactive) |
| CC1=CN2CC(O)CN=C2C=C1 (stereo not given) | -3.44% (inactive) |
| Cc1cnc(C(=O)OCC(=O)N(Cc2ccccc2)C(C)(C)C)cn1 | -7.28% (inactive) |
| Cc1cc(C(=O)OCC(=O)c2ccc3c(c2)OCCO3)c(C)o1 | 7.16% (inactive) |
| COC(=O)CCN(C(=O)c1ccc(Cl)c([N+](=O)[O-])c1)c1ccccn1 | 21.1% (inactive) |
| CN1c2ccc([N+](=O)[O-])cc2N(C)C1(C)c1ccccc1 (stereo not given) | -8.03% (inactive) |
| O=[N+]([O-])c1ccc2c(c1)N([O-])C1(CCCCC1)[N+]2=O | -0.91% (inactive) |
| O=C(COC(=O)c1ccc(S(=O)(=O)N2CCOCC2)cc1)Nc1ccccc1F | -5.99% (inactive) |
| C=CCN(CC=C)C(=S)NC(=O)c1ccc(C)c(Br)c1 | 3.99% (inactive) |
| C=CCN(CC=C)C(=S)NC(=O)c1ccc(OC)c(Br)c1 | 3.9% (inactive) |
| C[n+]1ccn(CC(=O)c2cccs2)c1 | -0.3% (inactive) |
| O=[N+]([O-])c1ccc2nc(CN3CCCCC3)[nH]c2c1 | -2.67% (inactive) |
| Nc1ccc(C(=O)C(=O)c2ccc(N)cc2)cc1 | -4.86% (inactive) |
| Nc1ccc(C(=O)NCCCCCCNC(=O)c2ccc(N)cc2)cc1 | -3.48% (inactive) |
| CC(C)=CCN1CCN(Cc2cccn2-c2nccs2)CC1CCO (stereo not given) | 3.13% (inactive) |

| Structure (SMILES) | inhibition |
| --- | --- |
| C/C(=N\NC(=O)CNC(=O)c1ccco1)c1ccc(Br)cc1 | -0.8% (inactive) |
| CCn1c(/C=C/c2ccc(O)c(O)c2)nc2ccccc2c1=O | 23.1% (inactive) |
| COc1ccc(/C=C/c2nc3ccccc3c(=O)n2-c2cccc(C(=O)O)c2)cc1 | -12.6% (inactive) |
| N#Cc1c(N)sc2c1CCCCCC2 | 22.4% (inactive) |
| CC1(C)Cc2c(C#N)c(N)sc(=S)c2CO1 | 18.9% (inactive) |
| CS(=O)(=O)N1CCC(C(=O)Nc2cccc(C(F)(F)F)c2)CC1 | 30.5% (inactive) |
| COc1ccc(CCNC(=O)COC(=O)/C=C/c2ccc3c(c2)OCO3)cc1 | -7.05% (inactive) |
| COc1ccc(CCn2c(O)c(C=Nc3cccc(F)c3)c(=O)[nH]c2=O)cc1OC | 22.7% (inactive) |
| CC(=O)N1CCN(c2ccc(N=Cc3c(O)n(Cc4ccccc4)c(=O)[nH]c3=O)cc2)CC1 | 15.1% (inactive) |
| CCc1ccc(-n2c(O)c(C=NCCN(CC)CC)c(=O)[nH]c2=O)cc1 | 1.67% (inactive) |
| COc1ccc(CCn2c(N)cc(=O)[nH]c2=O)cc1OC | -7.47% (inactive) |
| COc1cccc(CNS(=O)(=O)c2ccc3c(c2)CCN3C(=O)C2CC2)c1 | 5.57% (inactive) |
| CCCC(NC(=O)CCc1c(C)c2cc3c(-c4ccccc4)coc3cc2oc1=O)C(=O)O (stereo not given) | -3.65% (inactive) |
| O=c1cc(O)n(-c2ccccc2)c(=S)[nH]1 | 30.2% (inactive) |
| O=c1cc(O)n(-c2ccc(Cl)cc2)c(=S)[nH]1 | -0.58% (inactive) |
| CC(C)[C@H](NC(=O)c1c(F)cccc1F)C(=O)OCC(=O)NC(=O)NC1CCCC1 | -7.96% (inactive) |
| Cc1ccccc1S(=O)(=O)c1c(C)cc(C)n(C)c1=O | 6.26% (inactive) |
| Cc1cccc(C(=O)NNS(=O)(=O)c2ccc(F)cc2)c1 | -1.42% (inactive) |
| O=C(N/N=C/c1cccc([N+](=O)[O-])c1)c1cccc2cc[nH]c12 | -4.35% (inactive) |
| CC1=C(C(N)=O)C(c2cccs2)n2nc(-c3cccc(C)c3)nc2N1 (stereo not given) | 10.3% (inactive) |

| Structure (SMILES) | inhibition |
| --- | --- |
| CC1=C(C(=O)Nc2ccccc2F)C(c2ccsc2)C2=C(CC(C)(C)CC2=O)N1 (stereo not given) | 0.63% (inactive) |
| COC(=O)C1=C(C)NC2=C(C(=O)CC(c3cccs3)C2)C1c1ccsc1 (stereo not given) | 3.51% (inactive) |
| O=C(COC(=O)c1cc(-c2cccnc2)nc2ccccc12)Nc1ccc(F)cc1F | -4.09% (inactive) |
| CN(C(=O)COC(=O)c1cc(-c2ccc(Cl)s2)nc2ccccc12)C1CCS(=O)(=O)C1 (stereo not given) | -9.51% (inactive) |
| CCNC(=O)COC(=O)c1cc(-c2ccc(OC)cc2)nc2ccccc12 | 17.1% (inactive) |
| CCCCN(C(=O)c1cc(-c2ccco2)nc2ccccc12)c1c(N)n(CCCC)c(=O)[nH]c1=O | 22.2% (inactive) |
| CCCn1c(N)c(N(CCOC)C(=O)c2cc(-c3ccco3)nc3ccccc23)c(=O)[nH]c1=O | 22.8% (inactive) |
| Cc1ccc(-c2cc(C(=O)OCC(=O)N(C)C3CCS(=O)(=O)C3)c3ccccc3n2)c(C)c1 (stereo not given) | 5.39% (inactive) |
| O=C(COC(=O)c1cc(-c2ccco2)nc2ccccc12)NCc1ccccc1 | 27.6% (inactive) |
| Cc1cccc(C)c1NC(=O)COC(=O)c1cccnc1 | 0.67% (inactive) |
| COc1ccc(-c2nnc(SCC(N)=O)n2N)cc1 | -2.53% (inactive) |
| O=[N+]([O-])c1ccc(/C=N/N2CCN(c3ccncc3S(=O)(=O)N3CCCCC3)CC2)cc1 | -3.38% (inactive) |
| O=C(c1cccc2ccccc12)C1CCCN(C(=O)C2CCOCC2)C1 (stereo not given) | 3.16% (inactive) |
| CCn1c(SCC(=O)Nc2sc3c(c2C#N)CCCC3)nnc1-c1ccco1 | 3.19% (inactive) |
| COc1cccc(NC(=S)NCCc2ccccn2)c1 | -0.67% (inactive) |
| Cc1ccc(N2CC(C(=O)OCC(=O)c3c(N)n(CC(C)C)c(=O)n(C)c3=O)CC2=O)cc1 (stereo not given) | -1.07% (inactive) |
| COC(=O)CSc1cc(C)nc(NC(C)=O)n1 | 3.6% (inactive) |
| CC(C(=O)OCC(=O)Nc1ccc2c(c1)OCO2)N1C(=O)c2ccccc2C1=O (stereo not given) | 5.56% (inactive) |
| CCN(CC)S(=O)(=O)c1cccc(C(=O)N[C@H](C(=O)OCC(N)=O)C(C)C)c1 | 19% (inactive) |
| CC(C)c1ccc(C(=O)OCC(=O)c2c(N)n(C)c(=O)n(C)c2=O)cc1 | 2% (inactive) |
